Among the test systems are HCT-15 colon; HT29 colon; SNB-75 CNS; SNB-19 CNS; U251 CNS; PC-3 prostate; SK-MEL-5 melanoma; UACC-62 melanoma; LOX IMVI melanoma; SK-MEL-28 melanoma; SK-MEL-2 melanoma; EKVX NSCLC; SN12C renal; UO-31 renal; TK-10 renal; ACHN renal; CAKI-1 renal; A498 renal; CCRF-CEM leukemia; MOLT-4 leukemia.
What all share (experiment): NCI-60 one-dose screen, 48 h (100 = growth as untreated, 0 = no growth, -100 = all killed)
Details in all cases: 10 µM

About 83,000 compounds went through this panel and 20% of them were active in at least one assay; those are over-represented in the sample as a whole.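 Results are percent growth after 48 hours of single-concentration exposure. 100 means growth as in untreated cells, lower positive values show inhibition; negative values down to -100 show cell death.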 Values without a mark were called inactive. Calls of active or inactive are those of the source. How the source made its calls: active means growth percent below 10; inactive means the rest.

With `O=C(Cc1ccc2c(c1)CN(C1CCC(=O)NC1=O)C2=O)NCc1cccc2ccccc12` (stereo not given), the growth is -30.1% (active) in the test with HCT-15 colon; 3.65% (active) in the test on HT29 colon; -33.1% (active) in the test with SNB-75 CNS; -11.9% (active) with SNB-19 CNS; 17.2% in the test with U251 CNS; 6.97% (active) in the test with PC-3 prostate. In addition, the growth with SK-MEL-5 melanoma was -93.8% (active); in the test with UACC-62 melanoma, 4.05% (active); in the test on LOX IMVI melanoma, -48.3% (active); with SK-MEL-28 melanoma, -10.6% (active); with SK-MEL-2 melanoma, -45.7% (active); in the test with EKVX NSCLC, 1.9% (active). Besides, the growth was -7.92% (active) in the test on SN12C renal; -33.8% (active) in the test on UO-31 renal; 18% in the test with TK-10 renal; -19% (active) in the test on ACHN renal; 7.68% (active) in the test on CAKI-1 renal; -13.2% (active) in the test with A498 renal. Also, the growth with CCRF-CEM leukemia was 9.65% (active); in the test with MOLT-4 leukemia, -15.2% (active).
Turning to `CCOc1ccc(Nc2nc3ccccc3nc2Nc2ccc(OCC)cc2)cc1`, the growth was 26.8% with HCT-15 colon; 27.9% in the test on HT29 colon; 90.9% with SNB-75 CNS; 39.7% in the test with SNB-19 CNS; 32.3% with U251 CNS; 19.8% in the test on PC-3 prostate. In addition, the growth is 81.6% with SK-MEL-5 melanoma; 73.3% in the test on UACC-62 melanoma; 83.8% in the test with LOX IMVI melanoma; 99% in the test with SK-MEL-28 melanoma; 89% in the test with SK-MEL-2 melanoma; 46.6% in the test with EKVX NSCLC. For the same compound, the growth in the test with SN12C renal is 54.7%; in the test on UO-31 renal it was 54.9%; with TK-10 renal, 72%; with ACHN renal, 52.9%; in the test with CAKI-1 renal, 51.4%; in the test on A498 renal it was 69.1%. Further, the results for the growth in the test on CCRF-CEM leukemia and with MOLT-4 leukemia were 23.7% and 9.99% (active), respectively.
As to `O=C(/C=C/Nc1ccccc1)c1ccc2c(c1)Nc1ccccc1S2`, the growth in the test on HCT-15 colon was 80.4%; with HT29 colon it was 90.4%; in the test on SNB-75 CNS it was 106%; in the test on SNB-19 CNS, 36.3%; with U251 CNS, 38%; with PC-3 prostate, 78.5%. Further, the growth in the test with SK-MEL-5 melanoma is 96.7%; with UACC-62 melanoma, 68.9%; in the test on LOX IMVI melanoma, 79.9%; with SK-MEL-28 melanoma, 100%; in the test on SK-MEL-2 melanoma, 78.1%; in the test on EKVX NSCLC, 81.4%. Besides, the growth with SN12C renal was 69.2%; in the test on UO-31 renal, 93.1%; in the test with TK-10 renal it was 96.2%; with ACHN renal it was 84.3%; with CAKI-1 renal, 91.5%; with A498 renal, 120%. Besides, the growth in the test on CCRF-CEM leukemia is 94.2%; with MOLT-4 leukemia it was 89.7%.
With `COc1ccccc1C(=O)NNC(=O)CSc1nc2c(c(=O)[nH]1)CCCC2`, the growth in the test on HCT-15 colon is 110%; in the test with HT29 colon it was 113%; in the test on SNB-75 CNS, 99.3%; with SNB-19 CNS, 101%; in the test with U251 CNS it was 104%; with PC-3 prostate, 83.4%. Also, the growth was 99.3% in the test on SK-MEL-5 melanoma; 95.2% in the test on UACC-62 melanoma; 96.9% with LOX IMVI melanoma; 110% with SK-MEL-28 melanoma; 112% with SK-MEL-2 melanoma; 91.5% with EKVX NSCLC. Besides, the growth in the test with SN12C renal was 102%; with UO-31 renal, 61.9%; in the test with TK-10 renal it was 132%; in the test on ACHN renal, 98.8%; with CAKI-1 renal, 84.5%; with A498 renal, 153%. The growth with CCRF-CEM leukemia is 96.8%; with MOLT-4 leukemia, 105%.
As to `COc1ccc(N(C)c2cc(C#N)nc3ccccc23)cc1N`, the growth in the test with HCT-15 colon is 0.224% (active); in the test on HT29 colon, -22.1% (active); in the test with SNB-75 CNS, 15.3%; in the test with SNB-19 CNS, 12.2%; in the test on U251 CNS it was 9.78% (active); in the test with PC-3 prostate, 30.3%. Further, the growth in the test with SK-MEL-5 melanoma was -47.7% (active); in the test with UACC-62 melanoma, 23.5%; with LOX IMVI melanoma it was 15%; with SK-MEL-28 melanoma it was 56.3%; in the test on SK-MEL-2 melanoma it was 4.88% (active); with EKVX NSCLC, 20.5%. Moreover, the growth was 5.85% (active) in the test on SN12C renal; 20.6% with UO-31 renal; 76.7% in the test on TK-10 renal; 23.5% in the test with ACHN renal; 26.1% in the test with CAKI-1 renal; 113% in the test on A498 renal. The growth was 5.77% (active) with CCRF-CEM leukemia and 15.4% in the test with MOLT-4 leukemia.
Regarding `CC1(c2ccccc2)NC(=O)N(CC(=O)Nc2ccc(C(=O)/C=C/c3ccc(Cl)cc3)cc2)C1=O` (stereo not given), the growth with HCT-15 colon is -61.4% (active); in the test on HT29 colon, -46.9% (active); with SNB-75 CNS, 37.5%; in the test on SNB-19 CNS it was 30.9%; in the test with U251 CNS, -71.7% (active); with PC-3 prostate, 9.23% (active). For the same compound, the growth was -60.9% (active) with SK-MEL-5 melanoma; 1.17% (active) in the test on UACC-62 melanoma; -100% (active) in the test with LOX IMVI melanoma; 15.8% with SK-MEL-28 melanoma; 34% with SK-MEL-2 melanoma; 30.3% with EKVX NSCLC. For the same compound, the growth in the test on SN12C renal is 19.4%; in the test with UO-31 renal, 22.7%; in the test on TK-10 renal it was 67.9%; in the test with ACHN renal, 13.4%; in the test on CAKI-1 renal it was 21.4%; with A498 renal, 76.7%. The growth was 7.4% (active) in the test on CCRF-CEM leukemia and -4.5% (active) in the test on MOLT-4 leukemia.
Regarding `O=C(NO)c1ccc(CN2CCN(c3nc(-c4ccccc4)c4ccccc4n3)CC2)cc1`, the growth was 22.5% in the test with HCT-15 colon; 30.4% with HT29 colon; 81.7% with SNB-75 CNS; 22.8% in the test on SNB-19 CNS; 15.2% in the test on U251 CNS; 30.8% in the test with PC-3 prostate. In addition, the growth with SK-MEL-5 melanoma is -95.9% (active); in the test with UACC-62 melanoma, -23.9% (active); in the test with LOX IMVI melanoma, -60.6% (active); in the test on SK-MEL-28 melanoma, 24.1%; in the test with SK-MEL-2 melanoma, 67.4%; with EKVX NSCLC, 16%. For the same compound, the growth in the test on SN12C renal is 15.9%; in the test on UO-31 renal, -11.6% (active); with TK-10 renal, 19.7%; with ACHN renal, 4.08% (active); with CAKI-1 renal it was 6.42% (active); in the test on A498 renal it was 61.4%. The growth in the test on CCRF-CEM leukemia was 12%; with MOLT-4 leukemia it was 22.9%.

The record behind these values is PubChem BioAssay (NCI).
